Screening data: PubChem, Broad Institute
Shown are actives, neighbours in structure and some others; about 3.1% of the full set was active somewhere.
MITF act – activators of MITF-driven TRPM1 promoter reporter, primary screen, cell-based, SK-MEL-5, luciferase, single point; SK-MEL-5 TRPM1-promoter luciferase, 24 h; % of positive control, neutral wells = 0; activation, % at 12.5 µM; 300,000 tested, 0.75% active; AID 588334, 2011;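 active = mean activation of at least 80% with every replicate also reaching 80%; inconclusive = mean reaches 80% but some replicate falls short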;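 note: 0% = neutral control wells and 100% = parthenolide positive control wells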
Rtt109 Vps75 – inhibitors of C. albicans Rtt109/Vps75 HAT, primary screen, biochemical, ThioGlo CoA-SH fluorescence, plate reader; 330,000 tested, 0.16% active; Histone acetyltransferase RTT109 (Candida albicans (strain SC5314 / ATCC MYA-2876)), …; inhibition, % at 34.9 µM; purified Rtt109/Vps75, 4 h; AID 540336, 2011;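 active = inhibition of at least 50% in every replicate; inconclusive = best replicate reaches 50% inhibition but some replicates fall short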
Target sequence (Q5AAJ8 whole entry, looked up): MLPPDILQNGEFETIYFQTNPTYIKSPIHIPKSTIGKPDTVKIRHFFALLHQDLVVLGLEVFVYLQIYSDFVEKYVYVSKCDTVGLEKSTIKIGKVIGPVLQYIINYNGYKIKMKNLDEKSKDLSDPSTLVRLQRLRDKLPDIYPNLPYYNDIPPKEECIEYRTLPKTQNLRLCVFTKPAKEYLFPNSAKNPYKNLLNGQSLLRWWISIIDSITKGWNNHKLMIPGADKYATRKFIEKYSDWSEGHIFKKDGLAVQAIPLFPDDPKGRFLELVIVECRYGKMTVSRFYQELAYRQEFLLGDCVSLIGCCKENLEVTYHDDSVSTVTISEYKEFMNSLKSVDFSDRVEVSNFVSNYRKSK
Wnt act – Wnt/beta-catenin pathway activators, primary screen, cell-based, plate reader, single point. Wnt/beta-catenin reporter cell assay, activator. activation, % at 9.35 µM. 300,000 tested, 1.2% active; in the data active = activation above about 30%, passing the limit was not always enough; inconclusive = no clear call, values can overlap the other calls;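 note: 0% = neutral control wells and 100% = positive control wells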
Statin myotox sup – suppressors of statin myotoxicity in C2C12 myotubes, primary screen, cell-based, single point, plate reader | C2C12 myotubes + simvastatin, ATP luminescence, 48 h; scaled: DMSO 0, geranylgeraniol control 100 | rescue of ATP level, % at 7.49 µM | 330,000 tested, 0.78% active | AID 602340, 2012;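 active = mean ATP rescue above about 67%, or every replicate alone reaching that limit, limit read from the data, passing the limit was not always enough; inconclusive = no clear call, values can overlap the other calls; inactive = mean under the limit and some replicate under it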;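 note: myotubes were challenged with 10 µM simvastatin during compound exposure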
esBAF inh – Bmi1 luciferase reporter increase in mESCs, primary screen, esBAF inhibitor project, mouse ES cells, Bmi1 luciferase knock-in, single point | AID 602393, 2012 | 24 h; 100% = twice the neutral-well signal | 350,000 tested, 2% active | reporter increase, % at 12.5 µM; in the data active = activation above about 40%; inconclusive = no clear call, values can overlap the other calls;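 note: 0% = median of the plate's neutral control wells and 100% = double that signal; a rise in the Bmi1 reporter signal indicates esBAF inhibition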
An asterisk follows results filed as active; ? = inconclusive; nt = no result shown.

SMILES	MITF act	Rtt109 Vps75	Wnt act	Statin myotox sup	esBAF inh
NC(=O)c1sc2nc3c(c(-c4ccco4)c2c1N)CCCC3	13	0	-4	-11	-12
Brc1cccc(-c2nnc(SCc3nc4ccccc4[nH]3)o2)c1	15	0	nt	42	0
CO[C@@H]1CC[C@H]2CCN(C)C(=O)C[C@H](c3ccccc3)CN(C)C(=O)c3cc(C#N)ccc3OC[C@@H]1O2	nt	nt	nt	17	6
C[C@H](CO)N1C[C@H](C)[C@H](CN(C)C(=O)Cc2ccncc2)Oc2cc(C#CC3CCCCC3)ccc2S1(=O)=O	nt	nt	nt	54	1
O=C(Cc1ccncc1)NCC[C@H]1CC[C@@H](NC(=O)C2CCCC2)[C@H](CO)O1	nt	nt	nt	-1	-3
CCCCc1ccc(-c2ccc(Br)cc2)nc1	43	-10	24	-17	-4
CCc1c(C)nc(N2CCN(c3ccc(F)cc3)CC2)[nH]c1=O	nt	-1	0	-6	-4
COc1ccccc1CN1[C@@H]2c3cccc(=O)n3C[C@@H]2[C@@H](CO)[C@@H]1C(=O)NCCc1ccncc1	nt	nt	nt	28	-4
O=c1c2ccccc2ncn1CCCOc1ccccc1[N+](=O)[O-]	65	-8	22	-10	62*
O=C(Nc1nnc(-c2ccccc2Cl)s1)c1ccccc1F	78	-3	27	3	51*
O=S(=O)(Cc1noc(-c2ccccc2Cl)n1)c1ccccn1	?	-1	40*	6	44*
CCc1ccccc1NC(=O)COc1ccc2c(c1)OCO2	34	9	5	nt	nt
CS(=O)(=O)N(CCc1ccccc1)CC(=O)N1CCc2ccccc2C1	-1	-3	-4	111*	3
CN1[C@@H]2c3ccc(-c4ccccc4)c(=O)n3C[C@@H]2[C@@H](CO)[C@@H]1C(=O)NC1Cc2ccccc2C1	nt	nt	nt	5	5
CN(C)CCCNC(=O)C[C@H]1CC[C@@H](NC(=O)Cc2cccnc2)[C@H](CO)O1	nt	nt	nt	6	0
CC(=O)C(Sc1nc(N(C)C)nc(N(C)C)n1)C(=O)Nc1ccccc1 (stereo not given)	0	0	-5	1	2
CC=Cc1ccc2n(c1=O)C[C@H]1[C@H](CO)[C@@H](C(=O)N[C@H](C)c3ccccc3)N(C(=O)c3cnccn3)[C@@H]21 (mixture of isomers)	nt	nt	nt	15	0
Cc1cc(=O)oc2cc(NC(=O)Cc3ccccc3)ccc12	51	-5	14	4	31
CCS(=O)(=O)Nc1ccc2c(c1)C(=O)N(C)C[C@@H](OC)[C@H](C)CN(C(=O)COC)[C@H](C)CO2	nt	nt	nt	1	-11
O=C(CNc1ccc2ccccc2c1)N/N=C/c1ccc(OC(=O)/C=C/c2ccco2)cc1	-7	16	51*	nt	nt
CCC(=O)NC(=S)Nc1ccccc1OC	0	0	-2	133*	0
Cc1ccc(OCCn2nc3ccccc3n2)c(C)c1	nt	5	26	5	55*
CC(C)CC#Cc1ccc2c(c1)O[C@H](CN(C)Cc1ccc(C(=O)O)cc1)[C@@H](C)CN([C@H](C)CO)S2(=O)=O	nt	nt	nt	-8	6
O=C(NN1C(=O)/C(=C/C=C/c2ccco2)SC1=S)c1ccccc1O	-2	70*	-1	6	-6
O=C(Nc1ccccc1)Nc1cccc2ccccc12	20	-7	18	-4	11
SMILES	MITF act	Rtt109 Vps75	Wnt act	Statin myotox sup	esBAF inh
C[C@H]1CN([C@@H](C)CO)C(=O)Cc2cc(NC(=O)CCCCCC(=O)Nc3ccccc3N)ccc2O[C@H]1CN(C)C(=O)Nc1ccc(C(F)(F)F)cc1	nt	nt	nt	12	-1
CN(C)S(=O)(=O)c1ccc(C(=O)NCCOc2ccccc2)cc1	63	-2	48*	nt	nt
O=C(NC(=S)Nc1ccc(NC(=O)c2ccccc2)cc1)c1ccc(F)cc1	6	-1	2	nt	nt
CCCNC(=O)C[C@H]1C[C@@H]2c3cc(NC(=O)Nc4ccc(F)cc4)ccc3O[C@@H]2[C@@H](CO)O1	nt	nt	nt	-1	3
CCC(=O)Nc1cc(NC(=O)CSc2ncc(-c3ccc(F)cc3)n2Cc2ccco2)ccc1C	78	3	38*	nt	nt
Cc1cccc(NC(=S)NNC(=O)c2csc(C(C)C)c2)c1	nt	6	50*	18	6
C[C@@H]1CN([C@H](C)CO)S(=O)(=O)c2ccc(C#CC3(O)CCCC3)cc2O[C@H]1CN(C)C(=O)c1ccccc1	nt	nt	nt	-34	5
Clc1ccc(-c2nnc(-c3ccco3)o2)cc1	59	4	38*	27	60*
CSc1ccc(C2NC(=O)c3ccccc3N2)cc1 (stereo not given)	nt	-3	23	-11	65*
COc1cccc(NC(=O)[C@@H]2CCCN2S(=O)(=O)c2cccc3cccnc23)c1	4	0	0	18	-1
O=[N+]([O-])c1ccccc1-c1nc(-c2ccc(Br)o2)no1	40	-3	47*	nt	nt
Cc1ccc(NC(=O)c2ccncc2)cc1S(=O)(=O)N(C)C	-2	11	-2	nt	nt
O=C(CN1CCC(C(O)(c2ccccc2)c2ccccc2)CC1)Nc1cc(Cl)ccc1Cl	-7	4	-6	90*	-4
CS(=O)(=O)N1N=C(c2cccs2)CC1c1ccccc1 (stereo not given)	-4	-6	5	6	3
Cc1noc(C)c1S(=O)(=O)Nc1ccc2c(c1)C(=O)N([C@@H](C)CO)C[C@@H](C)[C@@H](CN(C)C(=O)Cc1ccccc1)OCCCC[C@@H](C)O2	nt	nt	nt	26	11
Cc1ccc(NC(=O)CCc2ccccc2)cc1C	nt	nt	2	2	52*
Clc1ccc(-c2cc3ccccc3[nH]2)cc1	nt	3	42*	-17	81*
CCCCNC(=O)CSc1nc2ccc(N3CCOCC3)cc2c(=O)n1Cc1ccc(OC)cc1	48	-8	15	-3	64*
O=C(Nc1cccc(Cl)c1N1CCOCC1)c1cc([N+](=O)[O-])ccc1N1CCOCC1	13	-8	-2	-23	-4
COCc1nc(-c2ccc(-c3ccccc3)nc2OC)no1	nt	4	49*	-8	66*
COc1ccc(C(=O)OCC(=O)Nc2ccc3c(c2)OCCO3)c(OC)c1	3	-3	-5	4	-1
O=C(Cc1ccc(Cl)cc1)NNC(=O)C(=O)NC1CCCCC1	-12	-2	0	-2	-12
O=C1CCCC2=C1C(c1ccc(Cl)cc1)n1c(s/c(=C\c3ccc4ccncc4c3)c1=O)=N2 (stereo not given)	2	-7	36*	nt	nt
O=C(O)c1ccc2c(c1)C(=O)N(c1ccc(C(=O)OCC(=O)c3ccccc3)cc1)C2=O	nt	-1	47*	3	?
Cc1ccc(S(=O)(=O)Nc2ccc3c(c2)C(=O)N([C@H](C)CO)C[C@@H](C)[C@H](CN(C)C(=O)C2CCCCC2)OCCCC[C@@H](C)O3)cc1	nt	nt	nt	nt	6
Cc1ccccc1NC(=S)NCC1CCN(C(C)c2ccccc2)C1 (stereo not given)	-7	3	46*	5	5
Cc1nn2c(-c3ccccc3)nnc2c2ccccc12	nt	4	nt	2	52*
Cc1noc(C)c1NC(=O)Nc1cccc2c1O[C@@H](CN(C)C(=O)Nc1ccccc1)[C@@H](C)CN([C@@H](C)CO)C2=O	nt	nt	nt	18	-3
